Source: PubChem BioAssay

molecular target: Streptavidin (Streptomyces avidinii) (UniProt P22629); assay: compounds binding control protein streptavidin – biophysical, small-molecule microarray, 635/667 nm fluorescence, artefact control for SMM compound annotation, primary screen (AID 1147); conditions: higher = more signal;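 also: signal reflects streptavidin binding to arrayed compounds as a control protein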
Sequence (P22629 whole entry, looked up): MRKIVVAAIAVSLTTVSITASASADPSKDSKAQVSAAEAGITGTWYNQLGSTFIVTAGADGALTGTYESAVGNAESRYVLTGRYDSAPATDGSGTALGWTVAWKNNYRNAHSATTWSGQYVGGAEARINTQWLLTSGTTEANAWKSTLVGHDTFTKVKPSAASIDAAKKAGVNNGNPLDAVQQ

| Compound | composite z-score |
| --- | --- |
| CC[C@@H]1C=C(C(=O)O)[C@H](c2ccc(Br)cc2)N1S(=O)(=O)c1ccc(C)cc1 | 0.791 |
| O=C1c2ccccc2[C@](Cc2ccccc2I)(C(=O)NCCN2CCOCC2)[C@H](c2ccc(CO)cc2)N1Cc1ccccc1Cl | 0.851 |
| COC(=O)[C@@]1(Cc2ccc(OC)cc2)[C@H]2c3cc(C(=O)N4CCCC4)n(CCN4CNCC4=O)c3C[C@H]2CN1C(=O)c1ccccc1 | -0.002 |
| COC(=O)[C@@]1(Cc2ccc(OC)cc2)[C@@H]2C(=CC(=O)[C@H]2CC(=O)C(=O)N2CCCC2)CN1C(=O)c1ccccc1 | 0.571 |
| C=CCNC(=O)[C@@H]1[C@H]2C(=O)O[C@H](c3ccccc3)[C@H](c3ccccc3)N2[C@H](c2ccc(O)cc2)[C@@]12C(=O)N(C(=O)OCCOC)c1ccc(C#CCNC(N)=O)cc12 | 0.61 |
| Cc1ccc(S[C@]2(C(=O)NCCCN(C)C)CC(=O)N(Cc3cc(C(F)(F)F)cc(C(F)(F)F)c3)[C@@H]2c2ccc(CO)cc2)cc1 | -0.529 |
| COc1ccc([Si](C)(C)[C@H]2[C@H](CCO)O[C@@]3(C(=O)N(Cc4ccc(N(C=O)c5ccccc5)cc4)c4ccccc43)[C@@H]2C)cc1 | 0.114 |
| [N-]=[N+]=Nc1ccccc1[C@H]1OC(c2ccc(OCCCO)cc2)=N[C@@]1(CCS(=O)(=O)c1ccccc1)C(N)=O | 0.751 |
| NC(=O)NCC#Cc1ccc2c(c1)[C@]1(C(=O)N2)[C@H](c2ccccc2OCCO)N2[C@H](c3ccccc3)[C@H](c3ccccc3)OC(=O)[C@H]2[C@@H]1C(=O)Nc1nc2ccccc2s1 | 0.441 |
| CCCC=C(CCC)[C@@H](NC(=O)c1cccs1)c1ccc(C(F)(F)F)cc1 | 0.882 |
| CN(C)C(=O)[C@]1(Cc2ccccc2N=[N+]=[N-])N=C(c2ccc(OCCCO)cc2)O[C@@H]1c1ccccc1N=[N+]=[N-] | 1.41 |
| COC(=O)[C@@]1(Cc2ccc(OC)cc2)[C@H]2c3cc(C(=O)N(C)C)n(Cc4ccccn4)c3C[C@H]2CN1C(=O)c1ccccc1 | 2.57 |
| COC(=O)[C@@]1(Cc2ccc(F)cc2)[C@H]2c3cc(C(=O)N4CCCC4)n(CCCNc4ncc(C(F)(F)F)cc4Cl)c3C[C@H]2CN1C(=O)c1ccccc1 | 0.919 |
| O=C(CS)NCCCCCCNC(=O)[C@@H]1C[C@@H]2C(=O)NCC(=O)N2[C@@H]1c1cccc(OCCO)c1 | 0.0478 |
| CCOC(=O)C[C@H]1[C@H](OC(=O)c2ccccc2-c2ccccc2)[C@@H](NC(=O)CC(C)C)c2cc(OCCCO)ccc2N1C(=O)Cc1ccc(OC)cc1 | 0.0802 |
| COc1ccc([C@H]2OC[C@@H]3C[C@@H](Cc4ccccc4)C(=O)N32)cc1 | -0.679 |
| COc1ccc(CCNC(=O)[C@@]2(C)c3ccccc3C(=O)N(C(C)C)[C@H]2c2ccc(CO)cc2)cc1 | 0.454 |
| C=CCOC(=O)[C@@H]1[C@H]2C(=O)O[C@H](c3ccccc3)[C@H](c3ccccc3)N2[C@H](c2ccc(OCCOC(=O)[C@@H]3C[C@@H]4C(=O)NCC(=O)N4[C@@H]3c3ccc(O)cc3)cc2)[C@@]12C(=O)Nc1ccc(I)cc12 | -0.259 |

| Compound | composite z-score |
| --- | --- |
| O=C1C[C@@](C(=O)NCCN2CCOCC2)(c2ccc([N+](=O)[O-])cc2)[C@@H](c2ccc(CO)cc2)N1CC12CC3CC(CC(C3)C1)C2 | 0.379 |
| COCCOC(=O)N1C(=O)[C@@]2(c3cc(C#CCC(C(=O)OC)C(=O)OC)ccc31)[C@H](C(=O)Nc1nc3ccccc3s1)[C@H]1C(=O)O[C@H](c3ccccc3)[C@H](c3ccccc3)N1[C@@H]2c1ccccc1OCCO | 0.487 |
| COC(=O)[C@@]1(Cc2ccccc2)[C@H]2c3cc(C(=O)N(C)C)n(Cc4ccsc4Br)c3C[C@H]2CN1C(=O)c1ccccc1 | 1.09 |
| CC1CC/C=C\[C@H]2OC34C=CCN(C(C)(C)C)C(=O)[C@H]3N(CCO)C(=O)[C@@H]4C2C(=O)O1 (stereo partly specified) | -1.59 |
| C=C(CCCC)/C(=C/C[C@@H](OC(C)=O)c1ccc(OCCO)cc1)c1cnc2ccccc2c1 | 0.514 |
| CC(C)C(O)C1C=CC2C(=O)N(c3ccccc3)C(=O)C2N1Nc1ccc([N+](=O)[O-])cc1 (stereo unspecified) | 0.122 |
| C=C(COC)/C(=C/C[C@H](OC(C)=O)c1ccc(CO)o1)c1cc(C(=O)OC)ccc1OC | -0.427 |
| COC(=O)[C@@]1(Cc2ccc(OC)cc2)[C@H]2c3cc(C(=O)N(C)C)n(C)c3C[C@H]2CN1C(=O)c1ccccc1 | 1.77 |
| CCOC(=O)[C@H]1C/C=C/C[C@H](C(=O)OCC)C(=O)O[C@H]2[C@@H](OC)O[C@H](CO)[C@@H](OC(=O)c3c(OC)cccc3OC)[C@@H]2OC1=O | 0.475 |
| CC(C)NC(=O)[C@@]1(c2ccc([N+](=O)[O-])cc2)CC(=O)N(C2CCCCC2)[C@@H]1c1ccc(CO)cc1I | -0.154 |
| CN1C(=O)C2C=CC(C(O)c3ccc([N+](=O)[O-])cc3)N(N3CCCCC3)C2C1=O (stereo unspecified) | 0.901 |
| COCCOC(=O)N1C(=O)[C@@]2(c3cc(C#CCNC(N)=O)ccc31)[C@H](C(=O)N1CCN(c3ncccn3)CC1)[C@H]1C(=O)O[C@H](c3ccccc3)[C@H](c3ccccc3)N1[C@@H]2c1ccc(OCCO)cc1 | 0.619 |
| O=C1NC(=O)C2C1C=CC(C(O)c1cc(C(F)(F)F)cc(C(F)(F)F)c1)N2Nc1ccccn1 (stereo unspecified) | 0.0086 |
| COCCOC(=O)N1C(=O)[C@@]2(c3ccccc31)[C@H](C(=O)N1CCc3cc(OC)c(OC)cc3C1)[C@H]1C(=O)O[C@H](c3ccccc3)[C@H](c3ccccc3)N1[C@@H]2c1ccc(OCCO)cc1 | 0.547 |
| COC(=O)C(CC#Cc1ccc2c(c1)[C@]1(C(=O)N2)[C@H](C(=O)Nc2nc3ccccc3s2)[C@H]2C(=O)O[C@H](c3ccccc3)[C@H](c3ccccc3)N2[C@@H]1c1ccccc1OCCO)C(=O)OC | 0.679 |
| CN1C(=O)C2C=CC(C(O)c3ccccc3)N(N(c3ccccc3)c3ccccc3)C2C1=O (stereo unspecified) | 0.39 |
| COC(=O)[C@@]1(CCS(=O)(=O)c2ccccc2)N=C(c2ccc(OCCCO)cc2)O[C@H]1c1ccccc1CN=[N+]=[N-] | 0.415 |
| COC(=O)[C@H](Cc1ccccc1)N1CC2=C[C@@H](C3CC3)n3c(=O)n(C)c(=O)n3[C@H]2[C@@H]1[C@@H](O)Cc1ccccc1 | 0.462 |
